Only some compounds are listed: those with a hit (about 4.6% of all), similar ones and a draw of the others.
TRHR PAM – qHTS for Small Molecule Agonists and Allosteric Enhancers of Human TRH Receptor: Primary Screen for Enhancers; Thyrotropin-releasing hormone receptor (Homo sapiens), P34981; TRHR cells, fluo-8 calcium fluorescence, EC20 TRH enhancement; enhancement, % at 2 µM; 360,000 compounds, 0.66% hits; in the data active means enhancement above about 30%; further: 0% is about no effect
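TRHR-expressing cells loaded with fluo-8 calcium dye were read kinetically (ex 480/em 530) during compound addition, then stimulated with an EC20 of TRH (10 nM final). Enhancement of the Gq-mediated intracellular calcium response was scored.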
D1 agonist – Allosteric Agonists of the Human D1 Dopamine Receptor: qHTS; HEK293 T-REx D1 cells, calcium flux, agonist mode; D(1A) dopamine receptor (Homo sapiens), P21728; 360,000 compounds, 1% hits; activation, % at 2 µM; further: 0% is about no effect
Target sequence (P21728 whole entry, looked up): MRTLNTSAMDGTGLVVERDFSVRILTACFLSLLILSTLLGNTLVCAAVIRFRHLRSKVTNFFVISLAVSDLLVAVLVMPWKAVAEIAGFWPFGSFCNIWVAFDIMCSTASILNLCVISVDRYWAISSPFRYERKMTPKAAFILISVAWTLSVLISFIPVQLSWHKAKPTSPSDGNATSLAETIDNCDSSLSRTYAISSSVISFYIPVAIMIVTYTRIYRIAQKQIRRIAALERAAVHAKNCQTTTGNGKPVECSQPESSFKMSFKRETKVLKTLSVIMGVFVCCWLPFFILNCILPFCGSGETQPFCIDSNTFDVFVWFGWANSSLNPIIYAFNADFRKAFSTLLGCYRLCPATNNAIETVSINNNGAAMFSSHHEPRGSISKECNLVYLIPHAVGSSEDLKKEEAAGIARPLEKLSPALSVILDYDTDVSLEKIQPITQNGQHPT
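Inducible HEK293 T-REx D1 cells, force-coupled to calcium signalling, were plated at 4000 cells/well with tetracycline and held overnight at 30 C. After no-wash calcium dye loading, compound-evoked calcium rise over 180 s flagged agonists.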
D1 antag – Antagonist of Human D 1 Dopamine Receptor: qHTS. 360,000 compounds, 3.2% hits. D(1A) dopamine receptor (Homo sapiens), P21728. HEK293 TREx D1 cells, calcium flux, dopamine EC80; hits give low values. activity change, negative = inhibition, % at 10 µM; in the data active means activity change below about -30%; further: on the % scale 0 is the no-effect control and ±100 the full control effect
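Kinetic fluorescence of a calcium dye serves as the read-out. D1-expressing Hek293 Trex cells, induced overnight at 30 C, are exposed to compound for 180 s before an EC80 dopamine addition, then read 180 s further.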
TRHR agonist – qHTS for Small Molecule Agonists and Allosteric Enhancers of Human TRH Receptor: Primary Screen for Agonists; activation, % at 2 µM; TRHR cells, calcium flux fluo-8, FDSS agonist mode; 360,000 compounds, 0.18% hits; AID 493084, 2011; further: 0% is about no effect
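Steps: seed TRHR cells overnight; add fluo-8 no-wash Ca dye, RT 30 min–1.5 h; record 10 s baseline; pin-transfer compounds; monitor fluorescence 1 cycle/s for the agonist window. Calcium increases flag candidate agonists.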
D1 PAM – Potentiators of Human D1 Dopamine Receptor: qHTS. AID 504651, 2011. D(1A) dopamine receptor (Homo sapiens), P21728. HEK293 TREx D1 cells, calcium flux, dopamine EC20 potentiation. 360,000 compounds, 0.036% hits. potentiation, % at 10 µM; in the data active means potentiation above about 30%; further: 0% is about no effect
An asterisk follows results filed as active. Unless noted, no stated cut-off is given here; in the data, active means activation above about 30%; inactive means the rest.

What do the screens show for `Cc1ccc(S(=O)(=O)N2CCN(Cc3ccco3)CC2)c(C)c1`?
TRHR PAM: -6.0; D1 agonist: 4.0; D1 antag: -7.6; TRHR agonist: -0.3; D1 PAM: 37.5*

Results for CCC(C)NC(=O)Cn1c(=O)n(Cc2ccc(C(=O)NCc3ccc(C)cc3)cc2)c(=O)c2ccccc21 (configuration not stated) ?
TRHR PAM: -1.3; D1 agonist: 8.0; D1 antag: 3.9; TRHR agonist: 0.4; D1 PAM: -2.0

Results for COc1ccc(-c2noc(-c3ccc(NC4CCCC4)c([N+](=O)[O-])c3)n2)cc1OC ?
TRHR PAM: 0.6; D1 agonist: 14.5; D1 antag: -20.8; TRHR agonist: 0.4; D1 PAM: -2.5

What do the screens show for `CCOC(=O)c1c(C)[nH]c(C(=O)NCc2ccco2)c1C`?
TRHR PAM: 3.1; D1 agonist: 0.2; D1 antag: -71.4*; TRHR agonist: 0.1; D1 PAM: -6.5

How did CC(C)Cn1c(=O)c2sccc2n2c(CCCC(=O)NCC(C)c3ccccc3)nnc12 (configuration not stated) do in these assays?
TRHR PAM: 4.3; D1 agonist: 2.2; D1 antag: 5.1; TRHR agonist: -0.1; D1 PAM: -0.4

What do the screens show for `O=C1Nc2ccccc2/C1=C/c1ccccc1Cl`?
TRHR PAM: -2.5; D1 agonist: -0.3; D1 antag: -10.0; TRHR agonist: 0.4; D1 PAM: -9.1

What do the screens show for `Cc1nc(CC(=O)Nc2cccc(C)c2C)cs1`?
TRHR PAM: 4.2; D1 agonist: 1.7; D1 antag: -1.2; TRHR agonist: 1.0; D1 PAM: 2.0

What do the screens show for `COc1ccc(CCNC(=O)c2c(N)no[n+]2[O-])cc1OC`?
TRHR PAM: -3.5; D1 agonist: 0.0; D1 antag: -31.3*; TRHR agonist: 0.3; D1 PAM: -5.5

How did COCCNC(=O)C1CCN(C(=O)c2cc3sccc3n2Cc2ccc(Cl)cc2)CC1 do in these assays?
TRHR PAM: -4.3; D1 agonist: 15.2; D1 antag: -24.4; TRHR agonist: 1.6; D1 PAM: -4.7

How did CCc1nnc(NC(=O)C2=NN(C3CCS(=O)(=O)C3)C(=O)CC2)s1 (configuration not stated) do in these assays?
TRHR PAM: 12.5; D1 agonist: 2.9; D1 antag: -2.3; TRHR agonist: 0.4; D1 PAM: -2.1

How did CC1(c2ccc(OC(F)F)cc2)NC(=O)N(CC(=O)c2ccc3c(c2)OCO3)C1=O (configuration not stated) do in these assays?
TRHR PAM: -11.0; D1 agonist: 46.5*; D1 antag: -43.2*; TRHR agonist: 7.9; D1 PAM: 0.4

How did O=C(C[n+]1cccc2ccccc21)c1ccc(Br)cc1 do in these assays?
TRHR PAM: -9.0; D1 agonist: 4.3; D1 antag: -5.0; TRHR agonist: 0.1; D1 PAM: -3.2

Results for O=C(Cc1cccs1)N1CCN=C1SCc1ccccc1F ?
TRHR PAM: 2.5; D1 agonist: 0.3; D1 antag: -36.3*; TRHR agonist: -0.1; D1 PAM: -5.2

How did COc1ccc(Br)c2c1-c1nc(NC(=O)c3ccccc3F)sc1C2 do in these assays?
TRHR PAM: 6.3; D1 agonist: 1.3; D1 antag: 22.5; TRHR agonist: 0.6; D1 PAM: 1.9

Results for Cc1ccccc1NS(=O)(=O)c1ccc2[nH]cc(C(=O)NC(C)c3ccccc3)c(=O)c2c1 (configuration not stated) ?
TRHR PAM: 1.3; D1 agonist: 7.2; D1 antag: -42.9*; TRHR agonist: 0.6; D1 PAM: -2.0

What do the screens show for `COc1ccc(NC(=O)CCCN(C)S(=O)(=O)c2ccc(C)cc2)cc1`?
TRHR PAM: 0.4; D1 agonist: 4.5; D1 antag: -60.1*; TRHR agonist: -0.5; D1 PAM: -8.9

How did Cc1ccc(S(=O)(=O)N(CC(=O)Nc2cccc(N(C)S(C)(=O)=O)c2)c2ccc(Cl)c(Cl)c2)cc1 do in these assays?
TRHR PAM: 2.5; D1 agonist: 3.5; D1 antag: -32.3*; TRHR agonist: 1.6; D1 PAM: -12.1
